This note sets out measurements from the supplement of paper PMC6555819.

Assay in all cases: PBM binding z-score (relative to random genomic background probes); higher = stronger binding; sequences stand for … in GC…GCGATTGACAGCGTAGAATGAAGG
In assay [1] the test system is FXR:RXRa (NR concentration 270 nM, RXRa partner concentration 90 nM). The method in brief: (§1)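 Regression normalization was applied to scanned fluorescence from custom Agilent 4×180K protein-binding microarrays. Before scanning, arrays were incubated 1 h with ligand-free nuclear receptor dimers, and binding was detected with antibodies against each partner (one per run). Binding z-scores use the random background probes as reference.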

For assay [2], the system named is LXRa:RXRa (NR concentration 270 nM, RXRa partner concentration 90 nM). The procedure, abridged:
as §1

For assay [3], the system named is LXRa homodimer (NR concentration 270 nM). The procedure, abridged: as §1
Assay [4] has as its system LXRb:RXRa (NR concentration 270 nM, RXRa partner concentration 90 nM). The procedure, abridged:
as §1

For assay [5], the system named is LXRb homodimer (NR concentration 270 nM). The method in brief:
as §1

The subject of assay [6] is PPARa:RXRa (NR concentration 270 nM, RXRa partner concentration 90 nM). The method in brief:
as §1

The subject of assay [7] is PPARg:RXRa (NR concentration 180 nM, RXRa partner concentration 90 nM). The method in brief: as §1
Assay [8] relates to PPARg:RXRa 270nM:90nM, anti-RXR (NR concentration 270 nM, RXRa partner concentration 90 nM). The method in brief:
as §1

Assay [9] has as its system PPARg:RXRa 30nM:10nM, anti-RXR (NR concentration 30 nM, RXRa partner concentration 10 nM). The procedure, abridged: as §1
Assay [10] has as its system PPARg:RXRa 90nM:30nM, anti-RXR (NR concentration 90 nM, RXRa partner concentration 30 nM). The method in brief:
as §1

Assay [11] concerns PPARg:RXRa DBDmut IVT, anti-RXR (DBD mutation: RXRa K156A/R161A, NR concentration 270 nM, RXRa partner concentration 90 nM). The procedure, abridged:
as §1

Assay [12] concerns PPARg:RXRa IVT, anti-PPARg (NR concentration 270 nM, RXRa partner concentration 90 nM). The method in brief:
as §1

Assay [13] concerns PPARg DBDmut:RXRa IVT, anti-PPARg (DBD mutation: PPARg1 K132A/R137A, NR concentration 270 nM, RXRa partner concentration 90 nM). The method in brief:
as §1

For assay [14], the system named is PPARg DBDmut IVT, anti-PPARg (DBD mutation: PPARg1 K132A/R137A, NR concentration 270 nM). The method in brief: as §1
In assay [15] the test system is PPARg homodimer (NR concentration 180 nM). The method in brief: as §1
For assay [16], the system named is PXR:RXRa (NR concentration 270 nM, RXRa partner concentration 90 nM). The procedure, abridged: as §1
Assay [17] relates to PXR homodimer (NR concentration 270 nM). The method in brief: as §1
Assay [18] has as its system RARa:RXR (NR concentration 270 nM, RXRa partner concentration 90 nM). The procedure, abridged:
as §1

Assay [19] relates to RARa homodimer (NR concentration 270 nM). The method in brief: as §1
Assay [20] relates to RARb:RXRa (NR concentration 270 nM, RXRa partner concentration 90 nM). The procedure, abridged: as §1

Regarding TCTTGTAGATCAGCAGGTTAAGACAGCTGGCCAA, the PBM binding z-score in assay [1] is 0.409; in assay [2], 0.423; in assay [3], -0.459; in [4], 0.114; in [5], -0.579; in [6], 0.79. The PBM binding z-score is -0.112 in assay [7]; 1.46 in assay [8]; 2.57 in assay [9]; 2.02 in [10]; 1.91 in assay [11]; 0.417 in assay [12]. For the same sequence, the PBM binding z-score in assay [13] was 0.269; in assay [14], 0.156; in assay [15], 0.137; in assay [16], 0.129; in [17], -0.0251; in assay [18], 0.309. In addition, the PBM binding z-score was determined as 0.389 in assay [19] and 0.0665 in assay [20].
In the case of TCATGTAGATCAATAGAGGTTAAGAAAGTGCGCT, the PBM binding z-score in [1] came to 1.01; in assay [2], 3.41; in assay [3], 0.701; in [4], 1.95; in [5], 0.112; in [6], 1.83. For the same sequence, the PBM binding z-score is 0.225 in assay [7]; 1.59 in assay [8]; 3.1 in assay [9]; 1.96 in assay [10]; 2.25 in assay [11]; 0.891 in assay [12]. In addition, the PBM binding z-score in assay [13] was determined as 0.493; in assay [14], 0.436; in [15], 0.475; in [16], 3.08; in assay [17], 0.426; in [18], 1.85. Besides, the PBM binding z-score stood at 0.825 in [19] and 1.02 in assay [20].
For CAAACTAGGTCAAAGGTCAATGTCGAGCCAACCA, the PBM binding z-score in assay [1] was found to be 8.32; in assay [2], 7.09; in [3], 4.92; in assay [4], 6.96; in assay [5], 2.33; in [6], 7.33. The PBM binding z-score in [7] is 14; in assay [8], 11.7; in [9] it was 13.6; in assay [10] it was 14.2; in assay [11], 8.75; in assay [12], 9.22. Also, the PBM binding z-score in [13] turned out to be 5.2; in [14] it was 5.46; in assay [15], 8.27; in assay [16], 7.07; in assay [17] it was 1.86; in assay [18], 8.9. In addition, the results for the PBM binding z-score in assay [19] and in assay [20] were 4.59 and 5.51, respectively.
For the sequence GGACCGAGGGCAAGTTGATAGCAGAGTTTGATGG, the PBM binding z-score in assay [1] was 0.721; in [2], 0.322; in assay [3], -0.497; in [4], 0.0428; in assay [5] it was -0.812; in assay [6], 0.868. Also, the PBM binding z-score in assay [7] is 0.401; in assay [8] it was 0.00699; in assay [9], -0.601; in assay [10], -0.0881; in assay [11], 0.956; in assay [12] it was 0.614. The PBM binding z-score was -1.14 in assay [13]; -1.16 in [14]; 0.433 in [15]; 0.556 in [16]; 0.539 in assay [17]; 0.315 in assay [18]. For the same sequence, the PBM binding z-score in assay [19] was -0.39; in assay [20] it was 2.6.
As for TAGGCTAGGTCATGCGGGCCAGTATAGTGTCGGC, the PBM binding z-score amounted to 3.97 in assay [1]; 2.69 in assay [2]; 0.422 in assay [3]; 1.26 in [4]; 0.000142 in assay [5]; 3.1 in assay [6]. Moreover, the PBM binding z-score stood at 2.29 in assay [7]; 2.28 in assay [8]; 0.305 in [9]; 1.33 in assay [10]; 2.31 in assay [11]; 2.92 in assay [12]. Also, the PBM binding z-score in [13] was 0.345; in assay [14], 0.348; in [15], 1.24; in [16] it was 1.21; in [17], -0.485; in [18], 2.05. Moreover, the PBM binding z-score in [19] worked out at 0.442; in assay [20] it was 3.84.
On to GCTTGTAGATCAAGGTTAAGACAGACTAAGCTAA, for which the PBM binding z-score was 0.188 in assay [1]; 0.807 in assay [2]; -0.318 in assay [3]; 0.486 in assay [4]; -0.279 in assay [5]; 1.61 in assay [6]. The PBM binding z-score in [7] is 1.25; in assay [8], 2.16; in [9] it was 0.803; in assay [10] it was 1.8; in assay [11], 1.75; in assay [12] it was 1.34. Moreover, the PBM binding z-score in assay [13] was 0.667; in assay [14], -0.149; in assay [15], 0.0438; in assay [16], 0.721; in assay [17], -0.263; in assay [18] it was 0.922. Besides, the PBM binding z-score in assay [19] is -0.104; in assay [20] it was 0.893.
Regarding ATATGTAGGTTATTGGGTCATTCAGTTTGCGCAT, the PBM binding z-score in [1] is 2.82; in [2], 3.05; in assay [3], 2.1; in assay [4], 2.62; in assay [5], 1.34; in assay [6] it was 5.16. Besides, the PBM binding z-score in assay [7] stood at 8.04; in assay [8] it was 6.41; in assay [9], 3.93; in assay [10] it was 5.9; in [11], 7.67; in assay [12] it was 8.16. The PBM binding z-score turned out to be 4.52 in assay [13]; 3.64 in assay [14]; 4.1 in assay [15]; 3.06 in [16]; 4.6 in [17]; 3.36 in assay [18]. In addition, the PBM binding z-score in assay [19] stood at 2.83; in assay [20], 2.5.
